Results on seven compounds are retold here after PubChem BioAssay (NCATS).

Molecules are shown by their SMILES. Records with an inconclusive call do not appear. Calls of active or inactive are those of the source. Unless noted, no rule for the calls is given here.

Assay [1] can be described thus: qHTS profiling for inhibitors of Plasmodium falciparum (3D7) proliferation (AID 743322).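 Also: infected erythrocytes exposed to compound for 72 h before lysis; 100% = DMSO vehicle wells and 0% = 0.29 µM artemisinin.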 To be noted: P. falciparum 3D7 proliferation; at 28.7 µM (top of the series) unless noted. Put shortly: (§1)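 Parasite DNA was quantified by SYBR Green I fluorescence (ex 485, em 535 nm) after overnight lysis in saponin/Triton buffer at room temperature. Cultures at 0.3% parasitemia and 2.5% hematocrit were first exposed to compound for 72 h at 37 C; signals were normalised to artemisinin (0.29 uM) and vehicle wells.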
Background: qHTS replaces the single test concentration by a dilution series.

A short description of assay [2]: qHTS profiling for inhibitors of Plasmodium falciparum (DD2) proliferation (AID 743323). The settings on record: lower = more inhibition; at 28.7 µM (top of the series) unless noted. The procedure, abridged:
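1536-well qHTS; infected RBCs 0.3% parasitemia/2.5% Hct final; cpd 72 h 37 C 5% CO2; lysis buffer + SYBR Green I, o/n RT dark; FI 485/535; norm. to 0.29 uM artemisinin and DMSO, plate-stack corrected.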

A short description of assay [3]: qHTS profiling for inhibitors of Plasmodium falciparum (HB3) proliferation (AID 743324; active = well fitted curve in the direction sought with a large enough effect; an effect the other way counts as inactive or inconclusive;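 also: 100% = DMSO vehicle wells and 0% = artemisinin-treated control wells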). To be noted: Plasmodium falciparum HB3 blood-stage proliferation; at 28.7 µM (top of the series) unless noted. Put shortly: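 SYBR Green fluorescence (485 ex/535 em) of lysed cultures, incubated overnight at room temperature in the dark, quantifies parasite DNA. Infected erythrocytes at 0.3% parasitemia and 2.5% hematocrit were exposed 72 h; values normalized to DMSO and 0.29 uM artemisinin controls.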

Assay [4] can be described thus: qHTS profiling of the MIPE4 collection as inhibitors of Plasmodium falciparum (3D7) proliferation (AID 743344).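 Also: scaled between DMSO vehicle wells and 0.29 µM artemisinin as full inhibition.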 The settings on record: P. falciparum 3D7 in erythrocytes, SYBR Green DNA fluorescence, 72 h; at 28.5 µM (top of the series) unless noted. The procedure, abridged:
as §1

Assay [5] is described as follows: qHTS profiling of the MIPE4 collection as inhibitors of Plasmodium falciparum (DD2) proliferation (AID 743345). The settings on record: P. falciparum Dd2 in erythrocytes, SYBR Green DNA, 72 h; at 28.5 µM (top of the series) unless noted. Put shortly:
as §1

Assay [6] in a line: qHTS profiling of the MIPE4 collection as inhibitors of Plasmodium falciparum (DD2) proliferation (Rep 2) (AID 743346). To be noted: P. falciparum Dd2 in erythrocytes, SYBR Green DNA, 72 h; at 28.5 µM (top of the series) unless noted. The procedure, abridged:
as §1

Assay [7] is described as follows: qHTS profiling of the MIPE4 collection as inhibitors of Plasmodium falciparum (HB3) proliferation (AID 743347).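 Also: plate controls were DMSO vehicle wells for no effect and artemisinin wells for full effect.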 To be noted: P. falciparum HB3 in erythrocytes, SYBR Green DNA, 72 h; at 28.5 µM (top of the series) unless noted. The procedure, abridged:
as §1

A short description of assay [8]: Cell Proliferation Assay Versus the ED40515 IL2 Independent ATL cell lines (AID 1053194; calls by dose curve). The settings on record: ED40515 IL2-independent ATL cells. Put shortly: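 CellTiter-Glo luminescence, read after 15 min at RT, gave viability of IL-2-free ED40515 cells (1000/well, RPMI plus 5% FBS) following 48 h drug exposure at 37C. Control wells held DMSO or 9.2 uM bortezomib.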

Assay [9] is described as follows: High-throughput drug toxicity screening in the BPDCN cell line Gen2.2 (AID 1224824).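 Also: cells exposed to compounds for 48 h before reading.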 The settings on record: Gen2.2 BPDCN cells; at 45.8 µM (top of the series) unless noted. The procedure, abridged: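 Gen2.2 cells (500/well) in phenol red-free RPMI with 10% FBS were exposed to compounds for 48 h at 37 °C, 5% CO2. Viability was read by CellTiter-Glo luminescence and normalized to DMSO (100%) and 9.2 uM bortezomib (0%).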

Assay [10] in a line: High-throughput drug toxicity screening in the BPDCN cell line Cal-1 (AID 1224825). The settings on record: Cal-1 BPDCN cell viability, qHTS; at 45.8 µM (top of the series) unless noted. Put shortly:
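CellTiter-Glo luminescence after 48 h compound exposure; percent activity scaled with DMSO as 100% and bortezomib (9.2 uM final) as 0%. Cal-1 cells seeded at 500/well in RPMI, 10% FBS, no phenol red.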

A short description of assay [11]: qHTS assay for measurement of the activity of small molecule inhibitors on Zika virus induced Caspase-3 activity in human iPSC derived neural progenitor cells (hNPCs) (AID 1224857; active = well fitted curve in the direction sought with a large enough effect; an effect the other way counts as inactive or inconclusive; also: % of control where 0% means no effect; nearly all actives have a fitted effect of over 65% in size). The procedure, abridged: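 Values are percent inhibition of virus-induced caspase-3/7 signal, scaled between uninfected cells and ZIKV-infected cells. Infection used 2 FFU/cell for 6 h after 1 h compound exposure.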

A short description of assay [12]: qHTS assay for measurement of the activity of small molecule inhibitors on Zika virus induced Caspase-3 activity in human astrocytoma cells (AID 1224859; active = well fitted curve in the direction sought with a large enough effect; an effect the other way counts as inactive or inconclusive;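 also: plate controls were ZIKV-infected untreated cells for no effect and uninfected cells for full effect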). The procedure, abridged: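 Compound added 1 h pre-infection; ZIKV 2 FFU/cell on SNB-19 cells, 6 h, 37 C/5% CO2. Caspase-Glo 3/7 luminescence; values as % inhibition of ZIKV-induced caspase activity.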
The nature of assay [13]: qHTS Assay for Identifying Gametocytocidal Compounds (AID 743244; active = well fitted curve in the direction sought with a large enough effect; an effect the other way counts as inactive or inconclusive;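 also: % is scaled to controls: 0 for no effect and ±100 for the full control effect; actives lower the fluorescent signal which means gametocytes are killed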). The settings on record: P. falciparum 3D7 stage III-V gametocytes, alamarBlue, 72 h; max response: stronger effect = lower value. The procedure, abridged: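 Stage III–V gametocytes of P. falciparum 3D7 were seeded at 20,000 cells/well onto pre-dispensed compounds. After 72 h, 37 °C, 5% CO2, alamarBlue was added for another 24 h.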

A short description of assay [14]: qHTS Screen of the MIPE 4.0 Collection Against Ewings Sarcoma (RDES) (AID 1259252; active = well fitted curve in the direction sought with a large enough effect; an effect the other way counts as inactive or inconclusive; also: potency is read from the fitted curve at half-maximal effect; nearly all actives have a fitted effect of over 35% in size). Put shortly:
(§2)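 Viability screen: 48 h incubation at 37C, 95% humidity, 5% CO2 with serially titrated compound, followed by CellTiter-Glo readout.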

Assay [15] in a line: qHTS Screen of the MIPE 4.0 Collection Against Ewings Sarcoma (TC71) (AID 1259253; active = well fitted curve in the direction sought with a large enough effect; an effect the other way counts as inactive or inconclusive; also: potency is read from the fitted curve at half-maximal effect; nearly all actives have a fitted effect of over 40% in size). The procedure, abridged: as §2
A short description of assay [16]: qHTS Screen of the MIPE 4.0 Collection Against Ewings Sarcoma (EW8) (AID 1259255; active = well fitted curve in the direction sought with a large enough effect; an effect the other way counts as inactive or inconclusive; also: potency is read from the fitted curve at half-maximal effect; nearly all actives have a fitted effect of over 35% in size). Put shortly: as §2

In turn, `OCCC#Cc1nc(-c2ccc(F)cc2)c(-c2ccncc2)n1CCCc1ccccc1` had a remaining parasite growth % (stronger effect = lower value) in [1] of 1.18%. This compound also displayed an activity, percent of control in assay [2] of 8.27%. This compound also had a remaining proliferation (% of control), lower = more inhibition in assay [3] of 7.5%. This compound also showed a parasite growth, % of DMSO control in assay [4] of 15%. This compound also yielded a parasite growth remaining, % of DMSO control (lower = more inhibition) in [5] of 21.2%. In addition, in assay [6], the parasite growth, % of control (lower = inhibition) amounted to 15.5%. The compound also showed a growth, % of control in assay [7] of 7.31%. The Potency in assay [8] is 23.5 µM (active). For the same compound, in assay [9], the cell viability, % of control (lower = more cytotoxic) was 98.7%. This compound displayed a viability (% of control) in [10] of 18.4%. Besides, the Potency result in [11] and in assay [12] was “inactive” in each case.

As to `COc1ccc(C2=N[C@H](c3ccc(Cl)cc3)[C@H](c3ccc(Cl)cc3)N2C(=O)N2CCNC(=O)C2)c(OC(C)C)c1`, in assay [13], the max response was 18.2% (inactive). The compound also had a remaining parasite growth % (stronger effect = lower value) in assay [1] of 52.3%. In assay [2], this compound came in with an activity, percent of control of 50.5%. In assay [3], this compound yielded a remaining proliferation (% of control), lower = more inhibition of 23.2%. Further, in [4], the parasite growth, % of DMSO control stood at 17.5%. In addition, the parasite growth remaining, % of DMSO control (lower = more inhibition) in assay [5] was 54.6%. Also, the parasite growth, % of control (lower = inhibition) in assay [6] was 11.8%. In addition, the Potency is 33.2 µM (active) in assay [8], 18.7 µM (active) in assay [14], 16.6 µM (active) in [15] and 5.26 µM (active) in assay [16]. In addition, the cell viability, % of control (lower = more cytotoxic) in assay [9] came out at 4.67%. The same compound yielded a viability (% of control) in [10] of 4.23%. For the same compound, the Potency entry in [11] and in assay [12] was “inactive” each time.

`CCOC(=O)N[C@@H]1CC[C@@H]2[C@@H](C1)C[C@H]1C(=O)O[C@H](C)[C@H]1[C@@H]2C=Cc1ccc(-c2cccc(F)c2)cn1`: the max response in assay [13] was -4.74% (inactive). The remaining parasite growth % (stronger effect = lower value) in assay [1] turned out to be 1.23%. The activity, percent of control in assay [2] stood at 7.47%. In [3], the remaining proliferation (% of control), lower = more inhibition was determined as 0.902%. For the same compound, the parasite growth, % of DMSO control in assay [4] is 7.63%. This compound came in with a parasite growth remaining, % of DMSO control (lower = more inhibition) in assay [5] of 45%. Also, the parasite growth, % of control (lower = inhibition) in assay [6] came out at 22%. Besides, the growth, % of control in [7] was found to be 5.21%. For the same compound, the values for the Potency in [8] and in assay [15] were 16.6 µM (active) and 20.9 µM (active), respectively. In addition, the cell viability, % of control (lower = more cytotoxic) in assay [9] was determined as 14.3%. Further, the viability (% of control) in assay [10] is 20%. Further, the Potency result in [11] and in assay [12] was “inactive” each time.

On to `Cc1ccc(NC(=O)c2cccc(C(C)(C)C#N)c2)cc1Nc1ccc2ncn(C)c(=O)c2c1`, for which, in assay [13], the max response was -12.3% (inactive). In [1], this compound came in with a remaining parasite growth % (stronger effect = lower value) of 34.8%. The activity, percent of control in assay [2] was 49.3%. Moreover, the remaining proliferation (% of control), lower = more inhibition in [3] was determined as 7.17%. Besides, the parasite growth, % of DMSO control in assay [4] was determined as 17.3%. Further, the parasite growth remaining, % of DMSO control (lower = more inhibition) in assay [5] is 39.9%. For the same compound, in assay [6], the parasite growth, % of control (lower = inhibition) turned out to be 51%. The growth, % of control in [7] stood at 16.2%. Further, the Potency in assay [8] was 26.4 µM (active); in [14] it was 14.8 µM (active); in [16], 14.8 µM (active). Further, the cell viability, % of control (lower = more cytotoxic) in assay [9] was 8.79%. Also, in assay [10], the viability (% of control) is 14%. For the same compound, the Potency entry in [11] and in assay [12] was “inactive” in each case.

In the case of `COc1ccccc1[C@H](c1cccc2ccccc12)[C@@](C)(C#N)C(=O)N1CCC(c2cccc(C(F)(F)F)c2)CC1`, the max response in assay [13] is -0.358% (inactive). This compound yielded a remaining parasite growth % (stronger effect = lower value) in assay [1] of 1.65%. This compound had an activity, percent of control in assay [2] of 1.44%. Also, in [3], the remaining proliferation (% of control), lower = more inhibition came to 0.956%. The parasite growth, % of DMSO control in assay [4] is 5.47%. This compound had a parasite growth remaining, % of DMSO control (lower = more inhibition) in assay [5] of 8.96%. Also, the parasite growth, % of control (lower = inhibition) in assay [6] came to 9.97%. The growth, % of control in [7] stood at 6.38%. The Potency in [8] was 7.43 µM (active); in assay [14] it was 13.2 µM (active); in assay [15], 10.5 µM (active); in assay [16] it was 6.62 µM (active). In assay [9], this compound registered a cell viability, % of control (lower = more cytotoxic) of 2.69%. Besides, the viability (% of control) in assay [10] was determined as 10.6%. Besides, the Potency result in assay [11] and in assay [12] was “inactive” throughout.

`CCOc1cc(C(=O)Nc2ccc(Cl)c(-c3nc4ccccc4[nH]3)c2)cc(OCC)c1OCC`: the max response in assay [13] is -21.5% (inactive). The same compound displayed a remaining parasite growth % (stronger effect = lower value) in assay [1] of 1.56%. The compound also yielded an activity, percent of control in assay [2] of 15.9%. Besides, the remaining proliferation (% of control), lower = more inhibition in assay [3] came out at 0.587%. The same compound returned a parasite growth, % of DMSO control in [4] of 5.5%. In assay [5], this compound had a parasite growth remaining, % of DMSO control (lower = more inhibition) of 58.5%. The compound further displayed a parasite growth, % of control (lower = inhibition) in [6] of 17%. The results for the Potency in assay [8] and in assay [14] were 18.7 µM (active) and 14.8 µM (active), respectively. The cell viability, % of control (lower = more cytotoxic) in [9] is 0.788%. The viability (% of control) in assay [10] was 43.8%. The Potency result in [11] and in [12] was “inactive” throughout.

For `Cc1ccnc(NS(=O)(=O)c2ccc(NC(=O)Nc3ccc(S(=O)(=O)Nc4nccc(C)n4)cc3)cc2)n1`, in assay [13], the max response is -10.8% (inactive). Besides, in assay [1], the remaining parasite growth % (stronger effect = lower value) came to 12%. For the same compound, in [2], the activity, percent of control came to 27.4%. In assay [3], this compound registered a remaining proliferation (% of control), lower = more inhibition of 3.95%. This compound showed a parasite growth, % of DMSO control in assay [4] of 15.7%. In assay [5], the parasite growth remaining, % of DMSO control (lower = more inhibition) is 70.2%. The parasite growth, % of control (lower = inhibition) in [6] turned out to be 26.2%. The same compound gave a growth, % of control in [7] of 9.87%. Besides, the Potency in assay [8] is 6.62 µM (active). For the same compound, in assay [9], the cell viability, % of control (lower = more cytotoxic) was 75.2%. In addition, the viability (% of control) in [10] is 24.4%. For the same compound, the Potency entry in assay [11] and in [12] was “inactive” each time.
